# From PubChem BioAssay (NCATS)
# Inconclusive results are not listed. Unmarked numbers belong to inactive results. Calls of active or inactive are those of the source. Calls come from the whole dose curve; as a rule, active = well fitted inhibition curve with a large enough effect; inconclusive = small, poorly fitted or top-dose-only effect; inactive = flat fitted curve, though single readings scatter.
# Tests used:
# Experiment in all cases: Cytotoxic Profiling of Annotated Libraries Using Quantitative High-Throughput Screening (AID 1296008); note: nearly all actives have a fitted effect of over 60% in size
# Conditions in all cases: Five cell lines viability, CellTiter-Glo ATP luminescence, 48-72 h; max response: active compounds read low
# CRL-7250 = normal cell line; tested on: CRL-7250
# Outline: (§1)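 Cells exposed to compounds for 48 or 72 hr at 37 degrees Celsius. Viability read as ATP-coupled luminescence with CellTiter-Glo after 10 min at room temperature.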
# HEK293 = tested on: HEK293
# Outline: as §1
# HaCat = tested on: HaCat
# Outline: as §1
# KB-3-1 = tested on: KB-3-1
# Outline: as §1
# NIH3T3 = tested on: NIH3T3
# Outline: as §1
# % is set by controls: 0 for no effect and ±100 for the full control effect; potency is the fitted concentration of half-maximal effect.
structure (smiles),measurement,setting,value
COC(=O)C1=CO[C@@H](O[C@@H]2O[C@H](CO)[C@@H](O)[C@H](O)[C@H]2O)[C@@H]2C(CO)=CC[C@H]12,max response,CRL-7250,3.17%
same,max response,HEK293,-17.4%
same,outcome,HaCat,inactive
same,outcome,KB-3-1,inactive
same,max response,NIH3T3,-0.343%
CC1(C)C=Cc2c(ccc3c2[N+]([O-])=C2C3(O)CC34NC(=O)C5(CCCN5C3=O)CC4C2(C)C)O1 (stereo not given),max response,CRL-7250,-1.3%
same,max response,HEK293,-1.32%
same,max response,HaCat,-0.0821%
same,outcome,KB-3-1,inactive
same,outcome,NIH3T3,inactive
CC[C@H]1OC(=O)[C@H](C)C(=O)[C@H](C)[C@@H](OC2O[C@H](C)C[C@H](N(C)C)[C@H]2O)[C@@H](C)C[C@@H](C)C(=O)/C=C/[C@]1(C)O (stereo not given in full),max response,CRL-7250,-0.333%
same,max response,HEK293,-11.3%
same,outcome,HaCat,inactive
same,max response,KB-3-1,7.73%
same,outcome,NIH3T3,inactive
CC(=O)Nc1cccc2c1c(Sc1ccc(Cl)cc1)c(C)n2CC(=O)O,max response,CRL-7250,-5.82%
same,max response,HEK293,1.56%
same,max response,HaCat,-2.39%
same,max response,KB-3-1,-3.16%
same,outcome,NIH3T3,inactive
CC(=O)OC(C)C(C)(O)C(=O)O[C@@H]1CC[C@]2(C)CC(=O)C(=C(C)C)C[C@H]2[C@]1(C)OC(C)=O (stereo not given in full),max response,CRL-7250,-0.377%
same,max response,HEK293,0.4%
same,outcome,HaCat,inactive
same,max response,KB-3-1,6.09%
same,max response,NIH3T3,-1.04%
Nc1ncnc2c1ncn2[C@H]1O[C@@H](C(=O)N2CCN(CC(=O)Nc3cccc4c3CNC4=O)CC2)[C@H](O)[C@@H]1O,outcome,CRL-7250,inactive
same,max response,HEK293,1.78%
same,outcome,HaCat,inactive
same,outcome,KB-3-1,inactive
same,outcome,NIH3T3,inactive
CC(=O)O[C@@H]1CC2C(C)(C)C(=O)C=C[C@]2(C)C2CC[C@]3(C)C(=CC(=O)[C@@H]3c3ccoc3)[C@@]21C (stereo not given in full),max response,CRL-7250,0.62%
same,max response,HEK293,-22.3%
same,outcome,HaCat,inactive
same,outcome,KB-3-1,inactive
same,max response,NIH3T3,0.533%
CCC(C)/C=C(C)/C=C/C1=CC2=C(Cl)C(=O)C(C)(OC(C)=O)C(=O)C2=CN1C(CC(=O)O)C(=O)O (stereo not given),max response,CRL-7250,4.26%
same,max response,HEK293,4.62%
same,outcome,HaCat,inactive
same,max response,KB-3-1,7.58%
same,max response,NIH3T3,-16.9%
C[C@@H]1O[C@@H](O[C@@H]2[C@@H](O)[C@H](O[C@H]3[C@H](O[C@H]4CC[C@@]5(C)C(CC[C@]6(C)C5CC=C5[C@@H]7CC(C)(C)CC[C@]7(C(=O)O[C@@H]7O[C@H](CO)[C@@H](O)[C@H](O)[C@H]7O)CC[C@]56C)C4(C)C)O[C@H](C(=O)O)[C@@H](O)[C@@H]3O)OC[C@H]2O)[C@H](O)[C@H](O)[C@H]1O (stereo not given in full),max response,CRL-7250,2.65%
same,max response,HEK293,-0.54%
same,outcome,HaCat,inactive
same,outcome,KB-3-1,inactive
same,outcome,NIH3T3,inactive
C=C1[C@H](OC(C)=O)[C@H]2[C@@H](OC(=O)c3ccccc3)[C@@H](C)C[C@]2(O)[C@@H](OC(C)=O)[C@H](C)/C=C/C(C)(C)C(=O)[C@H](OC(C)=O)[C@H]1OC(C)=O,max response,CRL-7250,3.14%
same,max response,HEK293,-5.03%
same,outcome,HaCat,inactive
same,outcome,KB-3-1,inactive
same,max response,NIH3T3,3.53%
CC1(C)CC[C@]2(C(=O)OC3OC(CO)C(O)C(O)C3O)CC[C@]3(C)C(=CCC4[C@@]5(C)C[C@@H](O)[C@H](OC6OC(C(=O)O)C(O)C(O)C6O)C(C)(C)C5CC[C@]43C)[C@@H]2C1 (stereo not given in full),max response,CRL-7250,2.21%
same,max response,HEK293,3.34%
same,outcome,HaCat,inactive
same,max response,KB-3-1,7.37%
same,max response,NIH3T3,-4.63%
C=C1CCC2C(C)(C)CC(=O)CC2(C)C1CCC(C)CCO (stereo not given),max response,CRL-7250,-5.3%
same,max response,HEK293,1.61%
same,outcome,HaCat,inactive
same,max response,KB-3-1,0.95%
same,outcome,NIH3T3,inactive
O=C(COCC(=O)N1CCN(C(c2ccccc2)c2ccccc2)CC1)Nc1ccc(Cl)cc1C(=O)O,max response,CRL-7250,-11.2%
same,max response,HEK293,4.17%
same,max response,HaCat,-6.79%
same,outcome,KB-3-1,inactive
same,outcome,NIH3T3,inactive
O=C(Nc1ccn(Cc2c(F)cccc2C(F)(F)F)n1)c1c(F)cccc1F,max response,CRL-7250,-12.9%
same,max response,HEK293,1.72%
same,outcome,HaCat,inactive
same,outcome,KB-3-1,inactive
same,max response,NIH3T3,2.19%
COC(=O)[C@]1(C)CCC[C@@]2(C)[C@@H]3CC[C@@H]4C[C@@]3(CC[C@@H]21)C[C@H]4C(=O)O,max response,CRL-7250,-6.63%
same,max response,HEK293,0.134%
same,max response,HaCat,0.436%
same,max response,KB-3-1,9.78%
same,outcome,NIH3T3,inactive
C[C@@H]1CC[C@]2(C(=O)O[C@@H]3O[C@H](CO[C@@H]4O[C@H](CO)[C@@H](O[C@@H]5O[C@@H](C)[C@H](O)[C@@H](O)[C@H]5O)[C@H](O)[C@H]4O)[C@@H](O)[C@H](O)[C@H]3O)CC[C@]3(C)C(=CCC4[C@@]5(C)C[C@@H](O)[C@H](O)[C@@](C)(CO)C5CC[C@]43C)C2[C@H]1C (stereo not given in full),max response,CRL-7250,-0.89%
same,max response,HEK293,-0.975%
same,outcome,HaCat,inactive
same,max response,KB-3-1,3.97%
same,max response,NIH3T3,1.43%
COc1ccc(OC2OC(CO[C@@H]3O[C@@H](C)[C@H](O)[C@@H](O)[C@H]3O)C(O)C(O)C2O)cc1OC (stereo not given in full),max response,CRL-7250,3.33%
same,max response,HEK293,-0.0887%
same,outcome,HaCat,inactive
same,max response,KB-3-1,5.53%
same,outcome,NIH3T3,inactive
COC1CC(O[C@H]2CC[C@@]3(C)C(=CC[C@]4(O)C3[C@H](O)[C@@H](O)[C@]3(C)[C@@H]([C@H](C)O)CC[C@@]34O)C2)OC(C)C1OC1CC(OC)C(OC2CC(OC)C(OC3OC(C)C(OC4OC(CO)C(O)C(O)C4O)C(OC)C3O)C(C)O2)C(C)O1 (stereo not given in full),max response,CRL-7250,-21.7%
same,max response,HEK293,-82.7%
same,outcome,HaCat,inactive
same,max response,KB-3-1,2.22%
same,max response,NIH3T3,-54.6%
N=C(N)c1ccc2nc(-c3cc(CC(=O)NC(CC(=O)O)C(=O)O)cc(-c4cc(S(N)(=O)=O)ccc4O)c3O)[nH]c2c1 (stereo not given),max response,CRL-7250,-1.88%
same,max response,HEK293,1.8%
same,outcome,HaCat,inactive
same,outcome,KB-3-1,inactive
same,max response,NIH3T3,-8.69%
CC(O)C1CCC2C3CCC4CC(OC5OC(C(=O)O)C(O)C(O)C5O)CCC4(C)C3CCC12C (stereo not given),max response,CRL-7250,-11.7%
same,max response,HEK293,-10.1%
same,outcome,HaCat,inactive
same,max response,KB-3-1,-9.6%
same,max response,NIH3T3,-3.21%
O=C(O[C@@H]1O[C@H](CO)[C@@H](O)[C@H](O)[C@H]1O)c1ccccc1,outcome,CRL-7250,inactive
same,outcome,HEK293,inactive
same,max response,HaCat,4.66%
same,outcome,KB-3-1,inactive
same,max response,NIH3T3,4.36%
C=C(C(=O)O)[C@@H]1CC[C@@]2(C)CC[C@@H](O)C(=C)C2C1 (stereo not given in full),max response,CRL-7250,4.71%
same,max response,HEK293,-1.36%
same,max response,HaCat,-0.0078%
same,max response,KB-3-1,-6.38%
same,outcome,NIH3T3,inactive
O=C(O)/C=C/c1ccc2occc2c1O[C@@H]1O[C@H](CO)[C@@H](O)[C@H](O)[C@H]1O,max response,CRL-7250,-6.75%
same,max response,HEK293,1.57%
same,outcome,HaCat,inactive
same,outcome,KB-3-1,inactive
same,outcome,NIH3T3,inactive
O=C(O)c1cccc(CN2C(=O)/C(=C(\c3ccccc3)c3ccc(Cl)cc3)c3ccccc32)c1,max response,CRL-7250,3.11%
same,max response,HEK293,-10.4%
same,outcome,HaCat,inactive
same,max response,KB-3-1,5.03%
same,max response,NIH3T3,-3.22%
CC(C)CC(=O)NCCn1cc(C(=O)O)c(=O)cc1C(O)c1ccccc1 (stereo not given),outcome,CRL-7250,inactive
same,max response,HEK293,-11.3%
same,outcome,HaCat,inactive
same,outcome,KB-3-1,inactive
same,max response,NIH3T3,3.17%
CC(O)C1NC(=O)C2CCCN2C1=O (stereo not given),max response,CRL-7250,3.11%
same,outcome,HEK293,inactive
same,max response,HaCat,-1.16%
same,outcome,KB-3-1,inactive
same,max response,NIH3T3,-1.84%
CCCO[C@@H]1O[C@H](CO)[C@@H](O)[C@H](O)[C@H]1O[C@@H]1OC[C@@H](O)[C@H](O)[C@H]1O,max response,CRL-7250,1.31%
same,max response,HEK293,-4.21%
same,outcome,HaCat,inactive
same,max response,KB-3-1,9.26%
same,max response,NIH3T3,-1.11%
CC(C)NC(=O)c1ccc(C#Cc2ccncc2)cn1,max response,CRL-7250,-8.3%
same,max response,HEK293,-19.1%
same,outcome,HaCat,inactive
same,outcome,KB-3-1,inactive
same,outcome,NIH3T3,inactive
CC1(C)CC[C@]2(C(=O)O[C@@H]3O[C@H](CO)[C@@H](O)[C@H](O)[C@H]3O)CC[C@]3(C)C(=CCC4[C@@]5(C)C[C@@H](O)[C@H](O)[C@@](C)(CO)C5[C@H](O)C[C@]43C)C2[C@@H]1O (stereo not given in full),outcome,CRL-7250,inactive
same,max response,HEK293,-12.5%
same,max response,HaCat,1.4%
same,outcome,KB-3-1,inactive
same,outcome,NIH3T3,inactive
CC(O)C(=O)/C=C/C=C/C(=O)OC1C=C2COC(=O)C2(O)C2(C)CCCC(C)(C)C12 (stereo not given),max response,CRL-7250,-6.23%
same,max response,HEK293,3.48%
same,outcome,HaCat,inactive
same,max response,KB-3-1,4.29%
same,outcome,NIH3T3,inactive
CC1CC2(O)OC(=O)C3=C2C(CCC3)[C@@]12C[C@@H](c1ccoc1)OC2=O (stereo not given in full),max response,CRL-7250,0.272%
same,max response,HEK293,-0.207%
same,outcome,HaCat,inactive
same,outcome,KB-3-1,inactive
same,max response,NIH3T3,0.0082%
Oc1ccc2c(-c3c(-c4ccccn4)nn4c3CCC4)ccnc2c1,max response,CRL-7250,-1.66%
same,max response,HEK293,-21.7%
same,outcome,HaCat,inactive
same,max response,KB-3-1,-4.91%
same,Potency,NIH3T3,13 µM (active)
CC(=O)OC(C)(C)/C=C/C(=O)[C@](C)(O)C1[C@H](O)C[C@@]2(C)[C@@H]3CC=C4[C@@H](C[C@H](O[C@@H]5O[C@H](CO)[C@@H](O)[C@H](O)[C@H]5O)C(=O)C4(C)C)[C@]3(C)C(=O)C[C@]12C (stereo not given in full),outcome,CRL-7250,inactive
same,max response,HEK293,-17.8%
same,outcome,HaCat,inactive
same,max response,KB-3-1,1.94%
same,outcome,NIH3T3,inactive
Cc1cc(-n2c(=O)[nH]c(=O)n(C)c2=O)ccc1Oc1ccc(SC(F)(F)F)cc1,max response,CRL-7250,-0.879%
same,max response,HEK293,4.1%
same,outcome,HaCat,inactive
same,max response,KB-3-1,1.4%
same,outcome,NIH3T3,inactive
CC(C)=CCC/C(C)=C/CO[C@@H]1O[C@H](CO[C@@H]2O[C@@H](CO)[C@H](O)[C@H]2O)[C@@H](O)[C@H](O)[C@H]1O,max response,CRL-7250,-10.8%
same,max response,HEK293,-7.37%
same,outcome,HaCat,inactive
same,outcome,KB-3-1,inactive
same,outcome,NIH3T3,inactive
NC(=O)c1ccc(F)c2c1C[C@@H](N(C1CCC1)C1CCC1)CO2,outcome,CRL-7250,inactive
same,max response,HEK293,-5.17%
same,outcome,HaCat,inactive
same,max response,KB-3-1,4.79%
same,max response,NIH3T3,3.88%
COC(=O)C1=C[C@@H](O)[C@@H](O)[C@H](O[C@@H]2O[C@H](CO)[C@@H](O)[C@H](O)[C@H]2OC(=O)/C=C/c2ccccc2)C1,max response,CRL-7250,-2.62%
same,max response,HEK293,-6.26%
same,outcome,HaCat,inactive
same,max response,KB-3-1,-5.3%
same,max response,NIH3T3,-1.73%
